Our source for the inhibition values is PubChem BioAssay AID1026 (Columbia University Molecular Screening Center, 2008).

Calls of active or inactive are those of the source. The rule behind the calls is not given here.

The target of the test is Bifunctional epoxide hydrolase 2 (Homo sapiens) (UniProt P34913). Put plainly: sEH inhibitor concentration-response potency, dose response, biochemical, human sEH, fluorescence, Infinite200 (AID 1026). Particulars: recombinant human sEH, fluorogenic substrate, at 0.2 µM, stronger effect = higher value.
Chain of Bifunctional epoxide hydrolase 2 (Homo sapiens) (P34913 whole entry, looked up): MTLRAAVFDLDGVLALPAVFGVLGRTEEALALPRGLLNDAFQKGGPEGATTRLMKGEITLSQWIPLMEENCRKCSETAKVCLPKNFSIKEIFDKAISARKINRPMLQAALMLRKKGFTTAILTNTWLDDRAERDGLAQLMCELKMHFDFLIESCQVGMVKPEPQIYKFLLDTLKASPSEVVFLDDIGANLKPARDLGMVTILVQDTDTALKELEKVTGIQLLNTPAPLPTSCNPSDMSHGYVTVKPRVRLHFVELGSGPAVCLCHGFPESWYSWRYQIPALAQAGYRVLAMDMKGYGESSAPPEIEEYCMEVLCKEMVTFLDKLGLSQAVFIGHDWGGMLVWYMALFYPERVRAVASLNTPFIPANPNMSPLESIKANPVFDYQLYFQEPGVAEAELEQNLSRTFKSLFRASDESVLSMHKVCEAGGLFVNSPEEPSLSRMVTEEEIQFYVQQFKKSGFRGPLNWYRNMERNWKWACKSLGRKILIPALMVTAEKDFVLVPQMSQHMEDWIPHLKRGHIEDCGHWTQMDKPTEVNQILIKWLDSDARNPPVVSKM

For `CC(Cc1ccccc1)NC(=O)NC(C)Cc1ccccc1` (stereo unspecified), the inhibition (in general, how much of the control response was suppressed) is 71.6% (inactive).
